# Measured values published in PubChem BioAssay (Tox21).
# Records with an inconclusive call do not appear. Unmarked numbers belong to inactive results. Activity calls are given as the source filed them. The call rests on the fitted dose curve; in most records, active means well fitted cell-killing curve with a large enough effect in the repeat runs; inconclusive means weak or mixed curves, or effect the other way; inactive means flat fitted curve, though single readings scatter.
# Assay: qHTS RealTime-Glo MT Cell Viability Assay in HEK293 cells - 16 hour (AID 1224872); further: nearly all actives have a fitted effect of over 50% in size; on activity change, negative = cytotoxicity: top concentration of the series differs between compounds
# Conditions: RealTime-Glo luminescence; series mostly up to 76.8 µM; activity change, negative = cytotoxicity: at the top concentration
# Description: National Center for Advancing Translational Sciences [NCATS]
# NIH Chemical Genomics Center [NCGC]
# U.S. Environmental Protection Agency [EPA]
# National Institutes of Environmental Health Sciences [NIEHS]
# National Toxicology Program [NTP]
# U.S. Food and Drug Administration [FDA]
# Measure of cell viability is critical in the cell-base assay. Analysis of cell viability is necessary for the characterization of cell responses to cytotoxic drugs and environmental stress. A RealTime-Glo MT Cell Viability Assay to monitor cell viability in real time of continues cell culture during 40 hours of compound treatment was used to screen Tox21 10K library compounds in Hek293 cells. The RealTime-Glo MT Cell Viability Assay is a nonlytic, homogeneous, bioluminescent method to measure cell viability in real time using a simple, plate-based method. The assay involves adding NanoLuc luciferase and a cell-permeant prosubstrate to cells in culture. Viable cells reduce the proprietary prosubstrate to generate a substrate for NanoLuc luciferase. This substrate diffuses from cells into the surrounding culture medium, where it is rapidly used by the NanoLuc Enzyme to produce a luminescent signal. The signal correlates with the number of viable cells, making the assay well suited for cytotoxicity studies.
# Tox21 Assay Protocol Summary:
# The mixture of Hek293 cell suspension and reagents were dispensed at 600cells/6 ul/well in 1536-well tissue culture treated black solid bottom plates using a Multidrop dispenser. After the assay plates were incubated at a 37 C/5% CO2 incubator for 5 hours, 23 nL of compounds dissolved in DMSO, positive and negative controls was transferred to the assay plate by a pintool work station. The plates were incubated at 37 C for 40 hours. The luminescence intensity were measured at 0h, 8h, 16h, 24h, 32h and 40h time points using ViewLux plate reader during compound treatment.
# On the % scale 0 is the no-effect control and ±100 the full control effect; potency means the concentration at half of the fitted maximal effect.
SMILES,"activity change, negative = cytotoxicity",Potency
ONc1ccccc1,-20.6%,–
Nc1nc(-c2ccccc2)c(Br)c(=O)[nH]1,0.368% [at 35.3 µM],–
CC1=C(O)C(=O)C(C)O1 (stereo not given),2.39%,–
CC(C)OC(=O)OCOP(=O)(CO[C@H](C)Cn1cnc2c(N)ncnc21)OCOC(=O)OC(C)C,4.07% [at 35.3 µM],–
O=C(NCN1CCOCC1)c1cnccn1,-1.87% [at 35.3 µM],–
C=C(C)[C@@H]1CC=C(C)C(=O)C1,-2.75%,–
Cc1c(C(=O)c2c[nH]n(C)c2=O)ccc(S(C)(=O)=O)c1C1=NOCC1,16% [at 35.3 µM],–
O=C(O)CNC(=O)CNC(=O)CNC(=O)CSC(=O)c1ccccc1,9.88% [at 35.3 µM],–
CSc1cnccn1,-13.8%,–
CCOCCOCC,0.198%,–
COc1cc2c(cc1OC)C(=O)C(CC1CCN(Cc3ccccc3)CC1)C2 (stereo not given),–,21.3 µM (active)
C/C=C(\C)C(=O)OCCc1ccccc1,-1.79%,–
C=CCCCCCCCC,2.61%,–
COc1c2occc2c(OC)c2c(=O)cc(C)oc12,–,9.52 µM (active)
CCCCSCCCC,1.52%,–
Nc1nnnn1-c1ccccc1,6.97% [at 35.3 µM],–
C[C@@H](O)C(=O)O,5.44%,–
Cc1ccc(C(=O)O)cc1[N+](=O)[O-],8.08%,–
CCCCCC(C)O (stereo not given),10.8%,–
C/C(CC(C)C)=N\O,-1.32%,–

SMILES,"activity change, negative = cytotoxicity",Potency
CNCCS(=O)(=O)O,4%,–
CC1CC(=O)CC(C)(C)C1 (stereo not given),13.5%,–
COC(=O)c1ccccc1C(=O)O,0.209%,–
c1ccc2c(CC3=NCCN3)cccc2c1,-16.7% [at 35.3 µM],–
CC(N)CCCC(C)(C)O (stereo not given),2.4% [at 35.3 µM],–
O=S(=O)(O)c1ccc2c(N=Nc3ccc(S(=O)(=O)O)c4ccccc34)c(O)c(S(=O)(=O)O)cc2c1,5.03% [at 6.97 µM],–
OCCN1CCOCC1,-0.627%,–
CC1=C(C(=O)O)N2C(=O)[C@@H](NC(=O)[C@H](N)c3ccccc3)[C@H]2SC1,2.56% [at 35.3 µM],–
CCCc1ccc(O)cc1,1.73%,–
CO[Si](CCCn1c(=O)n(CCC[Si](OC)(OC)OC)c(=O)n(CCC[Si](OC)(OC)OC)c1=O)(OC)OC,0.856% [at 35.3 µM],–
C=C(C)[C@@H]1CC=C(C)CC1,2.49%,–
O=C1CCC(=O)N1Cl,5.52%,–
O=C(CN1CCNCC1)NC1CCCCC1,-0.679% [at 35.3 µM],–
CCNC(=O)NCc1cccc(Cl)c1,1.28% [at 35.3 µM],–
O=Cc1cc2ccccc2o1,-4.63%,–
Cc1c(Cl)cccc1Cl,1.85%,–
CCCCCCCCCCCCCCCCCC#N,-10.9%,–
CCCCOCC(C)O (stereo not given),9.28%,–
CC(=O)OC(C)=O,5.23%,–
CC1c2ccccc2CN1NC(=O)c1ccc(Cl)c(S(N)(=O)=O)c1 (stereo not given),0.39% [at 35.3 µM],–
